From PubChem BioAssay (NCI)
“And” between values parts separate entries of the source, which are not always exact repeats. Equal entries are not always repeated. Compounds without any hit were thinned out: in the full panel of roughly 79,000, 15% have a hit. The source made the active and inactive calls. Cut-off read from the data, not from the text of the source: active = growth inhibition above about 70%; inactive = the rest.

Assays:
[1] = NCI Yeast Anticancer Drug Screen. Data for the rad50 strain (AID 155);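 note: 0% = growth of vehicle-only cultures of the same strain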; conditions: S. cerevisiae rad50 strain growth inhibition; at 50.0 µM; hits give high values
Outline: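 Genetically altered yeast (DNA repair pathway); compound treatment; growth inhibition vs vehicle ctrl.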

[2] = NCI Yeast Anticancer Drug Screen. Data for the mec2-1 strain (AID 157); conditions: S. cerevisiae mec2-1 strain, at 50.0 µM, hits give high values
Outline: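 Vehicle-treated cultures served as reference for growth inhibition of compound-exposed mec2-1 yeast.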

[3] = NCI Yeast Anticancer Drug Screen. Data for the sgs1 mgt1 strain (AID 161);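 note: 0% = growth of cultures given vehicle only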; conditions: S. cerevisiae sgs1 mgt1 strain, at 50.0 µM, hits give high values
Outline: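 Test agents were incubated with a DNA-repair-mutant yeast strain. Growth was then read and compared against vehicle-treated controls.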

[4] = NCI Yeast Anticancer Drug Screen. Data for the cln2 rad14 strain (AID 165);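 note: 0% = growth equal to vehicle treated cultures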; conditions: S. cerevisiae cln2 rad14 strain, at 50.0 µM, hits give high values
Outline: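 Each compound was tested on cln2 rad14 yeast. Inhibition of growth was calculated against vehicle-exposed controls.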

[5] = NCI Yeast Anticancer Drug Screen. Data for the bub3 strain (AID 167); conditions: S. cerevisiae bub3 mutant strain, at 50.0 µM, hits give high values
Outline: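 Yeast carrying a defined mutation is treated with each compound, and growth is compared with that of vehicle-exposed cells to give inhibition.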

[6] = NCI Yeast Anticancer Drug Screen. Data for the mlh1 rad18 strain (AID 175); conditions: S. cerevisiae mlh1 rad18 strain growth inhibition; at 50.0 µM; hits give high values
Outline: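 Vehicle-treated cultures served as the reference for growth inhibition in a yeast strain carrying DNA damage repair alterations exposed to each compound.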

Measured: growth inhibition

CCN(CC)C(=O)CCN1CC1
inactive: [1] 10.4% | [2] -0.65% | [3] 12.3% | [4] 19.5% | [5] 5.1% | [6] -1.25%

[CH3][Sn]([CH3])([CH3])[S]C(=S)N1CCOCC1
active: [1] 98.7% | [2] 90% | [3] 98.2% | [4] 94.2% | [5] 98.5% | [6] 98.5%

[CH3][Sn]([CH3])([CH3])[O]C(=O)CNC(=O)c1ccccc1
inactive: [1] -8.55% | [2] -4.1% | [3] -2.3% | [4] 27.9% | [5] 4.25% | [6] -0.3%

NC(=NCc1ccccc1)N[N+](=O)[O-]
inactive: [1] -7.3% | [2] 3.65% | [3] -10.6% | [4] 17.7% | [5] 30.7% | [6] -3.15%

CCOC(=O)C1C(=O)C(=O)N2CCc3c([nH]c4ccccc34)C12 (centres undefined)
inactive: [1] 17.5% | [2] 7.55% | [3] 34% | [4] 12.4% | [5] -3% | [6] 15.6%

CN1CCC23CC=CCC2C1Cc1ccc([N+](=O)[O-])cc13 (centres undefined)
inactive: [1] -4.15% | [2] 11.3% | [3] 7.25% | [4] -3.15% | [5] 2.4% | [6] 35%

ClCCN(CCCl)c1ccc(/C=N/Nc2ccnc3ccccc23)cc1
active: [1] 96.2% | [2] 96.3% | [3] 96.8% | [4] 96.5% | [5] 87.2% | [6] 88.8%

C[N+](C)(C)CC(CC(=O)[O-])C1CC1 (centres undefined)
inactive: [1] 3.7% | [2] -7.8% | [3] -18.6% | [4] 2.1% | [5] -19.1% | [6] -19.1%

COC(C(=O)C(O)C(C)O)C1Cc2cc3cc(OC4CC(OC(C)=O)C(OC5CC(O)C(OC)C(C)O5)C(C)O4)cc(O)c3c(O)c2C(=O)C1OC1CC(OC2CC(OC3CC(C)(O)C(OC(=O)C(C)C)C(C)O3)C(O)C(C)O2)C(O)C(C)O1 (centres undefined)
inactive: [1] 1.55% and 17.7% | [2] -5.45% and 28.8% | [3] -24.6% and 17.3% | [4] 52.5% and 58% | [5] -19.4% and 35.5% | [6] 1.2% and 17.1%

NC(=NCCCC(NCc1ccccc1)C(=O)O)N[N+](=O)[O-] (centres undefined)
inactive: [1] 16.3% | [2] 17.6% | [3] 16.6% | [4] 16.9% | [5] 6.85% | [6] 16.1%

CN(C)C(=O)Oc1c(-c2ccccc2)c(=O)n2c3ccccc3n3c(=O)n(C)c(=O)c1c23
inactive: [1] 21.8% | [2] 23.4% | [3] -0.9% | [4] 17.1% | [5] 11.7% | [6] 19.8%

CC1(C)N=C(NN=C2CCCCC2)SP1(=O)NNc1ncccn1 (centres undefined)
inactive: [1] 30.1% | [2] 11.7% | [3] 25.8% | [4] 1.95% | [5] 15.1% | [6] 23.2%

Nc1nc(N)n2c(N)nnc2n1
inactive: [1] -3.4% | [2] -19.4% | [3] -0.25% | [4] 1.5% | [5] 4.65% | [6] 13.7%

CC(C)(C)N1OC1C(Cl)(Cl)Cl (centres undefined)
inactive: [1] -20.6% | [2] -9.55% | [3] -23% | [4] -18.3% | [5] -4.95% | [6] 10.4%

C#C[C@]1(O)CC[C@H]2[C@@H]3CCC4=C/C(=N/OC(=O)c5cccc6c(=O)c7ccccc7[nH]c56)CCC4[C@H]3CC[C@@]21CC (some centres undefined)
inactive: [1] -15.8% | [2] -35% | [3] -30.4% | [4] 23.2% | [5] -29.1% | [6] -45.6%

COc1cc(C2c3cc4c(c(O)c3C[C@H]3COC(=O)[C@@H]23)OCO4)cc(OC)c1O (some centres undefined)
inactive: [1] -25.7% | [2] -23.1% | [3] -16.8% | [4] 5.8% | [5] 2.85% | [6] -13.6%

CCN1CC2(CO)CCC(OC)C34C5CC6C(OC)CC(O)(C5C6OC)C(O)(C(OC)C23)C14 (centres undefined)
inactive: [1] 1.95% | [2] -16.6% | [3] 2.7% | [4] 9% | [5] -12.6% | [6] 6.75%

Cc1ccc(C(=O)C2C(c3ccccc3)N2Cc2ccccc2)cc1 (centres undefined)
inactive: [1] 13.8% | [2] 7.85% | [3] 35.4% | [4] -10.3% | [5] 30.6% | [6] 14.7%

O=[As](O)(O)c1ccc(F)cc1
inactive: [1] 3.45% | [2] 9.8% | [3] -4.35% | [4] 14.6% | [5] 9.3% | [6] 2.95%

CCC(=O)C1(c2ccccc2)CCN(C)CC1
inactive: [1] -20.7% | [2] -35.7% | [3] 12.8% | [4] -16.5% | [5] -12.9% | [6] 6.7%

CCCCN(CCCC)CCc1ccccc1
inactive: [1] 19.6% | [2] 1.8% | [3] 8.45% | [4] 17.8% | [5] 30.4% | [6] 17%

NC1=C(N2CC2)C(=O)C(N)=C(N2CC2)C1=O
inactive: [1] 9.1% | [2] -21.4% | [3] -8.4% | [4] 7.9% | [5] -25.6% | [6] -12.7%

O=c1c(O)c(-c2ccccc2)oc2ccccc12.[Zn+2]
inactive: [1] -6.95% | [2] 7.25% | [3] 20.2% | [4] -41% | [5] 24.9% | [6] 27.6%

CC1=CC(=O)C=CC1=Nc1ccc(N(CCCl)CCCl)cc1
inactive: [1] 22.4% | [2] 11.2% | [3] 6.65% | [4] 2.95% | [5] -1.45% | [6] -5.25%

Nc1ccc([N+](=O)[O-])cc1Cl
inactive: [1] 11.8% | [2] -7.3% | [3] 45.2% | [4] 19% | [5] 12.9% | [6] 34%

O=C1NC(=S)NC(=O)C1=Cc1cccc2cc3ccccc3cc12
active: [1] 97.7% | [2] 98.8% | [3] 98.5% | [4] 93.3% | [5] 98.1% | [6] 97%

CC1(C)N=C(N)N=C(N)N1c1ccc(CCc2ccc(S(=O)(=O)F)cc2)cc1
inactive: [1] 9.15% | [2] 7% | [3] -7.3% | [4] -6.2% | [5] -8.7% | [6] 7.65%

CC1=CC(C(=O)O)P(C)(=O)C1 (centres undefined)
inactive: [1] -0.9% | [2] -18.2% | [3] -12.3% | [4] -11.6% | [5] 0.4% | [6] -10.3%

COc1cc(C(CN)N(C)C)cc(OC)c1OC (centres undefined)
inactive: [1] -42.6% | [2] -48.7% | [3] -14.9% | [4] 14.4% | [5] -0.9% | [6] -8.65%

COC1=CC2C3Cc4c(-c5cc(OC)c(O)c6c5CC5C7C=C(OC)C(=O)CC67CCN5C)cc(OC)c(O)c4C2(CCN3C)CC1=O (centres undefined)
inactive: [1] -2.7% and -3.05% | [2] 1.25% and 2.55% | [3] -2.75% and -13.1% | [4] 0.25% and -10.2% | [5] -2.45% and -0.65% | [6] 3.7% and 12.1%

[Cl][Pt+2][Cl].c1ccc(CC2CC[N-]CC2)cc1.c1ccc(CC2CC[N-]CC2)cc1
inactive: [1] -11.6% | [2] 1.1% | [3] 1.3% | [4] 2.35% | [5] 9.3% | [6] -3.6%

N#CS.N=C=S.N=C=S.[Cu+2].[NH2-].[NH2-].[NH2-].[NH2-].c1ccc2ncccc2c1
inactive: [1] -10.4% | [2] -16.6% | [3] -24.2% | [4] 26.2% | [5] -9.6% | [6] -12.5%

O=C(O)CC(=O)O.[Co+2].[NH-]CC(=O)O.[NH-]CC(=O)O
inactive: [1] 15.4% | [2] -6.65% | [3] 10.2% | [4] 0.8% | [5] -0.9% | [6] -15.9%

CC(Cl)C(=O)OC(C)C(=O)O (centres undefined)
inactive: [1] 12.1% | [2] 17.1% | [3] 12.5% | [4] 8% | [5] -2.7% | [6] 3.4%
